# According to the antibiotic and cytotoxicity screens of Wong et al. (2023):
# About 3,300 (8.5%) of roughly 39,000 compounds were called active. Shown is part of a subset that was picked to be rich in actives.
# Test system: HepG2
# Experiment: cytotoxicity call (relative viability < 0.9)
# Conditions: 10 µM
row,SMILES,cytotoxicity call
1,Cc1ccc(S(=O)(=O)N(C)C[C@H]2OCCCC[C@@H](C)Oc3ccc(NC(=O)C4CCCCC4)cc3C(=O)N([C@H](C)CO)C[C@H]2C)cc1,inactive
2,O=c1ccc2c[nH][nH]c-2c1,inactive
3,C[C@@H]1CCCCO[C@@H](CN(C)Cc2ccc3c(c2)OCO3)[C@H](C)CN([C@H](C)CO)C(=O)c2cc(NS(=O)(=O)c3ccc(Cl)cc3)ccc2O1,active
4,COc1ccccc1CNC(=O)C[C@@H]1C[C@@H]2c3cc(NC(=O)c4ccc5c(c4)OCO5)ccc3O[C@@H]2[C@@H](CO)O1,inactive
5,C[C@H]1CN([C@@H](C)CO)C(=O)Cc2cc(NC(=O)Cc3cn(C)c4ccccc34)ccc2O[C@H]1CN(C)Cc1ccc(Cl)c(Cl)c1,inactive
6,Cn1cnc(S(=O)(=O)N2C[C@H](O)COC[C@@H]3O[C@H](CC(=O)NC4Cc5ccccc5C4)CC[C@H]32)c1,inactive
7,CN(C)CC(=O)N1[C@@H](CO)[C@H](c2ccc(C3=CCCC3)cc2)C12CN(S(=O)(=O)Cc1ccccc1)C2,inactive
8,C[C@H]1CN([C@@H](C)CO)C(=O)c2cc(C#Cc3ccc(F)cc3)cnc2O[C@H]1CN(C)CC1CCOCC1,inactive
9,C[C@@H]1CN([C@H](C)CO)C(=O)CCCn2nncc2CO[C@H]1CN(C)S(=O)(=O)c1ccc(Oc2ccccc2)cc1,inactive
10,COc1ccc(NC(=O)N(C)C[C@@H]2OCCCC[C@@H](C)Oc3ccc(NC(=O)NC(C)C)cc3C(=O)N([C@@H](C)CO)C[C@H]2C)cc1,inactive
11,COc1ccc(NC(=O)N(C)C[C@@H]2OCCCC[C@@H](C)Oc3ccc(NC(=O)CCC(F)(F)F)cc3C(=O)N([C@H](C)CO)C[C@@H]2C)cc1,inactive
12,O=C(/C=C/c1ccc(O)c(O)c1)O[C@@H]1C[C@](OC(=O)/C=C/c2ccc(O)c(O)c2)(C(=O)O)C[C@@H](O)[C@H]1O,inactive
13,CN(C)CCCNC(=O)C[C@@H]1CC[C@@H]2[C@H](COC[C@H](O)CN2S(=O)(=O)c2ccc(Cl)cc2)O1,inactive
14,COc1ccc(S(=O)(=O)Nc2ccc3c(c2)C(=O)N([C@@H](C)CO)C[C@H](C)[C@H](CN(C)C(=O)Nc2cccc4ccccc24)OCCCC[C@H](C)O3)cc1,active
15,Cc1noc(C)c1NC(=O)N(C)C[C@@H]1Oc2ccc(NC(=O)c3ccncc3)cc2CC(=O)N([C@@H](C)CO)C[C@H]1C,inactive
16,COc1ccc(S(=O)(=O)Nc2ccc3c(c2)C(=O)N([C@H](C)CO)C[C@H](C)[C@H](CN(C)C(=O)Nc2cccc4ccccc24)OCCCC[C@@H](C)O3)cc1,inactive
17,O=C(C[C@H]1C[C@H]2c3cc(NS(=O)(=O)c4ccc(F)cc4)ccc3O[C@H]2[C@@H](CO)O1)NCCc1ccccc1,inactive
